Screening data as filed in PubChem.
Only some compounds are listed: those with a hit (about 9% of all), similar ones and a draw of the others.
HPGD inh – qHTS Assay for Inhibitors of HPGD (15-Hydroxyprostaglandin Dehydrogenase) | 15-hydroxyprostaglandin dehydrogenase [NAD(+)] (Homo sapiens), P15428 | purified HPGD, NADH fluorescence kinetic, PGE2 substrate | Potency, µM, for inactives: top-dose activity change, negative = inhibition, hits mostly inhibitors | 150,000 compounds, 4.3% hits | AID 894, 2007
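20 nM HPGD preincubated 15 min at room temperature with compound in 50 mM Tris-HCl pH 8, 0.01% Tween 20. Started with 1 mM NAD+ and 30 uM prostaglandin E2; NADH fluorescence (360/450 nm) read 5 times over 30-s intervals, last minus first.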
KinaseGlo FLuc – Counterscreen for Luciferase (Kinase-Glo TM) Inhibition; Luciferin 4-monooxygenase (Photuris pensylvanica), Q27757; Kinase-Glo luciferase, ATP luminescence, 8 min; Potency, µM (series often up to 38.3 µM), for the others: top-dose activity change, negative = inhibition, hits mostly inhibitors; 200,000 compounds, 0.28% hits; AID 1379, 2008; active means well fitted curve in the direction sought with a large enough effect; inconclusive means small, poorly fitted or top-dose-only effect, or another doubt; inactive means no such curve, though single readings can be large; an effect the other way counts as inactive or inconclusive; further: nearly all actives have a fitted effect of over 60% in size
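Substrate mix (final 50 mM imidazole pH 7.2, 50 mM KCl, 7 mM MgCl2, 10 uM ATP, 0.01% Tween 20, 0.05% BSA) plus pin-tool compound, then Kinase-Glo detection mix; 8 min ambient, luminescence read.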
IMPase Li cell – qHTS Assay for Identifying the Cell-Membrane Permeable IMPase Inhibitors: Potentiation with Lithium | CHO-M1 cells, IP1 TR-FRET (IP-One), carbachol + lithium | Potency, µM (series often up to 59.4 µM), without a hit: top-dose activity, negative = IMPase inhibition, actives largely listed as inhibitors | 210,000 compounds, 0.35% hits | AID 1457, 2008; active means well fitted curve in the direction sought with a large enough effect; inconclusive means small, poorly fitted or top-dose-only effect, or another doubt; inactive means no such curve, though single readings can be large; an effect the other way counts as inactive or inconclusive;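 further: IP1 builds up when IMPase is blocked and the TR-FRET signal falls; plate controls were basal vehicle for no effect and high inhibitor control for full effect; nearly all actives have a fitted effect of over 50% in size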
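CHO cells stably expressing M1 receptor (2000/well, cultured 16–30 h) treated 30 min at 37C with compound plus low lithium. Cytosolic IP1 by TR-FRET (665/620 ratio and 620 channel) after 10 min lysis; AC50 by Hill fit.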
ALDH1A1 block – qHTS Assay for Inhibitors of Aldehyde Dehydrogenase 1 (ALDH1A1); Purified ALDH1A1, NADH fluorescence, propionaldehyde substrate; 220,000 compounds, 7.3% hits; Potency, µM (titrated, usually from 75.3 µM), without a hit: at the top dose activity, negative = inhibition, hits mostly inhibitors; Aldehyde dehydrogenase 1A1 (Homo sapiens), P00352; AID 1030, 2008;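 further: plate controls were no enzyme wells and a reference inhibitor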
Target sequence (P00352 whole entry, looked up): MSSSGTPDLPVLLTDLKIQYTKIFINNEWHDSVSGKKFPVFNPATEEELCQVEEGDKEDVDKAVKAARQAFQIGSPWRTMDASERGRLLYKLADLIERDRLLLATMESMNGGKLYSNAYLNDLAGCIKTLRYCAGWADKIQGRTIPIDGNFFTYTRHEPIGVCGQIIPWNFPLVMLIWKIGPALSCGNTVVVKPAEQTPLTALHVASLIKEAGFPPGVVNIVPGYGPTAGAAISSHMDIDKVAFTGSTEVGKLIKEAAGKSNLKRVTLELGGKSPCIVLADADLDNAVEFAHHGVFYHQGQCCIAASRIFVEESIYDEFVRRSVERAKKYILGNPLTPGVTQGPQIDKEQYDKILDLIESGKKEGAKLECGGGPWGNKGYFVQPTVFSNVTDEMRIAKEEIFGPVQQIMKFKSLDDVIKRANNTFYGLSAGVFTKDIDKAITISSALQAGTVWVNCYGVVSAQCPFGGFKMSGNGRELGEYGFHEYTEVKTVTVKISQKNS
LMNA splice mod – qHTS Assay for Modulators of Lamin A Splicing; AID 1487, 2009; Potency, µM (titrated, usually from 46.1 µM), without a hit: at the highest dose ratio change, negative = inhibition, usual class: inhibitors; 200,000 compounds, 0.01% hits; HeLa LMNA splicing GFP/RFP minigene ratio, 48 h; active means well fitted inhibition curve with a large enough effect in the signal ratio, with a control signal flat, not every such curve was filed as active; inconclusive means small, poorly fitted or top-dose-only effect, or effect the other way, or a change in a side signal; the % refers to the signal ratio
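Read-out is the ratio of GFP to DsRed2 object intensity, acquired by 488 nm laser-scanning cytometry on HeLa lamin A-EGFP minigene reporter cells. Compound incubation 48 hrs at 37 °C in Opti-MEM with 2% FBS; DMSO 0.5% final.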
Starred values were filed as active, the others as inactive; ? = inconclusive; / = not tested or not shown; [ ] = another dose, or the depositor's remark. Unless noted, the call rests on the fitted dose curve; in most records, active means well fitted inhibition curve with a large enough effect (not every such curve was filed as active); inconclusive means small, poorly fitted or top-dose-only effect, or another doubt; inactive means no such curve, though single readings can be large or run the other way. Unless noted, on the % scale 0 is the no-effect control and ±100 the full control effect; potency means the concentration at half of the fitted maximal effect.

SMILES	HPGD inh	KinaseGlo FLuc	IMPase Li cell	ALDH1A1 block	LMNA splice mod
COc1ccc(Oc2ncc3ncc(=O)n(C[C@H]4CCCO4)c3n2)cc1	-16%	-3%	-3%	14µM*	/
CCCCNC(=O)c1ccc(N2CCOCC2)c(NS(=O)(=O)c2ccc(OC)cc2)c1	-12%	2%	-3%[38.3 µM]	8.9µM*	6%
CCn1cc(C(=O)Nc2ccc(C(=O)N3CCCC3)cc2)c(=O)c2ccc(C)nc21	4µM*	-4%	-14%[38.3 µM]	11%	7%
O=C(c1ccc(Cl)cc1)c1c[nH]c(C(=O)NNc2ccccc2)c1	/	2%	2%	20µM*	?
CN(C)c1ccc(/C=N/n2c(-c3cccnc3)n[nH]c2=S)cc1	/	-1%	-3%	?	-22%[46 µM]
COc1ccc(N(CC(=O)Nc2ccccc2C(=O)NCc2ccco2)S(C)(=O)=O)cc1	-11%	-3%	19%[38.3 µM]	11µM*	6%
O=C(Nc1nccs1)c1ccc(NC(=O)C2CC=CCC2C(=O)O)cc1 (stereo not drawn)	/	-2%	-6%	4µM*	/
CC(=O)c1cccc(NC(=O)Cn2c(SCC(=O)Nc3ccc(F)cc3)nc3ccccc32)c1	/	/	/	/	7%[46 µM]
O=c1cc(-c2ccccc2)[nH]c2nc3ccccc3n12	?	13µM*	-9%	?	?
Nc1nc(SC2c3cccc4cccc(c34)C2NS(=O)(=O)c2ccccc2)n[nH]1 (stereo not drawn)	-6%	1%	-1%	14µM*	-10%
Cc1ccc(C(=O)NC(=S)NCC2CCCO2)cc1Br (stereo not drawn)	-11%	0%	14%	8.9µM*	?
Cc1oc(-c2ccc(Cl)cc2)nc1Cn1c(=O)cc(C)c2c(C)nn(-c3ccccc3)c21	/	/	/	/	-7%[46 µM]
N#CC1=C(N)N(c2ccc(Cl)c(Cl)c2)C(=O)C1	/	3%	8%	28µM*	-5%[46 µM]
Cc1nc(CCNC(=O)CC2C(=O)NCCN2Cc2ccc(F)cc2)sc1C (stereo not drawn)	/	7%	-2%	?	/
CCOc1cc(/C=N/O)cc(Br)c1OCC(=O)NCc1ccccc1	18µM*	2%	9%	?	?
CN(C)/C=N/C(=S)Nc1ccc(Cl)cc1Cl	/	-6%	1%	-7%	-7%[46 µM]
CCN1CCc2c(sc(NC(=O)c3ccc(S(=O)(=O)N(CCOC)CCOC)cc3)c2C(N)=O)C1	/	/	/	/	-5%[46 µM]
COC(=O)C1Sc2[nH]c(=O)sc2C(c2ccc(Cl)cc2)C1C(=O)OC (stereo not drawn)	-14%	15%	27%[38.3 µM]	11µM*	1%
Cc1ccc2occ(C3N[C@H](C(=O)O)CS3)c(=O)c2c1 (stereo partly drawn)	-9%	-1%	-7%[38.3 µM]	1.4µM*	2%
O=C(c1ccc(Br)o1)N(Cc1ccccc1)Cc1ccccc1	-18%	2%[39.9 µM]	5%	0.79µM*	?
Nn1c(=O)c2ccccc2n2c(SCc3ccccc3)nnc12	-11%	-2%	19%[38.3 µM]	14µM*	13%
Cc1cccc(NC(=O)CSc2nccn2-c2cccc(Cl)c2)c1C	/	/	/	/	-29%[46 µM]
CC(C)(C)c1ccc(C(=O)N/C(=C\c2cccs2)C(=O)NCc2ccco2)cc1	/	/	/	3.2µM*	-3%
CC(C)N(C(=O)COC(=O)c1ccc([N+](=O)[O-])cc1)c1ccccc1	/	-2%	-2%	2%	26%[46 µM]
Cc1csc2c(SCC(=O)NNC(=O)C(Cl)Cl)ncnc12	/	/	/	28µM*	6%[46 µM]
O=c1[nH]c(SCc2ccccc2)nc2c1sc1ccccc12	/	2%	-14%	4%	/
COCC(C)n1c(C)cc(C(=O)CN2C(=O)NC(Cc3c[nH]c4ccccc34)C2=O)c1C (stereo not drawn)	6%	-1%	34%[38.3 µM]	2%	5%
